Measurements reported in PubChem BioAssay (EPA / NIEHS).
Calls of active or inactive are those of the source. Rule for the calls: active = hit-call score of the fitted dose curve at least 0.9, where 1 is the maximum; inactive = score below 0.9.

Legend:
[1] = ATG_ISRE_CIS: Attagene CIS-FACTORIAL HepG2 Assay for human Interferon Regulatory Factor 1 (IRF1) binding to an Interferon-Stimulated Response Element (ISRE) (AID 2282948); conditions: HepG2 ISRE cis-reporter (Attagene), mRNA transcription readout; actives raise or lower the signal
How it was run: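 Uses HepG2 liver cells transfected with cis-regulated reporters and measures mRNA 24 h post-dosing through RT-PCR, primer-extension labelling and capillary electrophoresis, with DMSO as negative control.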

[2] = ATG_M_32_CIS: Attagene CIS-FACTORIAL HepG2 Assay for M32 Transcription Factor (Internal Marker) (AID 2282949); conditions: HepG2 Attagene cis-factorial M32 reporter, mRNA; actives raise or lower the signal;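 note: background control marker of the multiplexed CIS panel rather than a real target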
How it was run: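 Transient MRTU transfection of HepG2; 24 h compound treatment; TriZol RNA, oligo(dT) RT, reporter PCR, 6-FAM primer extension, HpaI cut, CE. Gain/loss of signal vs DMSO.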

[3] = ATG_M_06_CIS: Attagene CIS-FACTORIAL HepG2 Assay for M06 Transcription Factor (Internal Marker) (AID 2282950); conditions: HepG2 Attagene CIS-FACTORIAL M06 internal marker reporter; actives raise or lower the signal
How it was run: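 HepG2 cells transiently transfected with cis-regulated multiple reporter transcription units were exposed to chemical for 24 h; reporter mRNA was quantified by RT-PCR, 6-FAM primer labelling, HpaI digestion and capillary electrophoresis, fitted bidirectionally against DMSO.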

[4] = molecular target: Hypoxia-inducible factor 1-alpha (Homo sapiens) (UniProt Q16665); assay: ATG_HIF1a_CIS: Attagene CIS-FACTORIAL HepG2 Assay for human Hypoxia Inducible Factor 1 (HIF1A) (AID 2282951); conditions: HepG2 Attagene cis-factorial HIF1a reporter transcription; actives raise or lower the signal
Sequence of Hypoxia-inducible factor 1-alpha (Homo sapiens) (Q16665 whole entry, looked up): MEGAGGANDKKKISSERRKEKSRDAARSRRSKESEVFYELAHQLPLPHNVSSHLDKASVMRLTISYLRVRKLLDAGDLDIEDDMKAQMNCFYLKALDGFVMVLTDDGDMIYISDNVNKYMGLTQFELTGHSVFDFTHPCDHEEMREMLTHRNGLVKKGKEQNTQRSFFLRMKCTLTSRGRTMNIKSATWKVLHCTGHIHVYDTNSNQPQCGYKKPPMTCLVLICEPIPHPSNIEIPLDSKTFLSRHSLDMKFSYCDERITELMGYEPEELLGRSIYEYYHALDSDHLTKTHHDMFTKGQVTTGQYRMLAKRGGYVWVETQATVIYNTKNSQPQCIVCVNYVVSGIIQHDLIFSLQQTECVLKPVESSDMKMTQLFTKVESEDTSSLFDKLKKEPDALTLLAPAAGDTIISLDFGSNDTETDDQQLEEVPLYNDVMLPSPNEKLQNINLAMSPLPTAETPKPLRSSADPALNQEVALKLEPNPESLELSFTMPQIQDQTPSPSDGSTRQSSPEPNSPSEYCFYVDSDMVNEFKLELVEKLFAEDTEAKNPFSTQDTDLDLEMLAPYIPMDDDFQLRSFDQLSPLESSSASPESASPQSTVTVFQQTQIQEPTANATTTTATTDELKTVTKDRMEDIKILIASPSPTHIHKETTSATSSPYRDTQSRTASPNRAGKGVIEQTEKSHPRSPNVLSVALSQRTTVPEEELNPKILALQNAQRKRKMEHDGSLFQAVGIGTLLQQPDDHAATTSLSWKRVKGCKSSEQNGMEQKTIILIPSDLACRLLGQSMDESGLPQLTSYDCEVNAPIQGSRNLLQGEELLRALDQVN
How it was run: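 HepG2 cells transiently transfected with multiple cis-regulated reporter transcription units measure endogenous transcription factor activity. After 24 h exposure, reporter mRNA is quantified by RT-PCR with 6-FAM labelling, HpaI digestion and capillary electrophoresis. Bidirectional fitting against DMSO.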

[5] = molecular target: Hepatocyte nuclear factor 6 (Homo sapiens) (UniProt Q9UBC0); assay: ATG_HNF6_CIS: Attagene CIS-FACTORIAL HepG2 Assay for human Hepatocyte Nuclear Factor 6 (HNF6) (AID 2282952); conditions: HepG2 Attagene cis-factorial HNF6 reporter transcription; actives raise or lower the signal
Sequence of Hepatocyte nuclear factor 6 (Homo sapiens) (Q9UBC0 whole entry, looked up, the tested form may be a part): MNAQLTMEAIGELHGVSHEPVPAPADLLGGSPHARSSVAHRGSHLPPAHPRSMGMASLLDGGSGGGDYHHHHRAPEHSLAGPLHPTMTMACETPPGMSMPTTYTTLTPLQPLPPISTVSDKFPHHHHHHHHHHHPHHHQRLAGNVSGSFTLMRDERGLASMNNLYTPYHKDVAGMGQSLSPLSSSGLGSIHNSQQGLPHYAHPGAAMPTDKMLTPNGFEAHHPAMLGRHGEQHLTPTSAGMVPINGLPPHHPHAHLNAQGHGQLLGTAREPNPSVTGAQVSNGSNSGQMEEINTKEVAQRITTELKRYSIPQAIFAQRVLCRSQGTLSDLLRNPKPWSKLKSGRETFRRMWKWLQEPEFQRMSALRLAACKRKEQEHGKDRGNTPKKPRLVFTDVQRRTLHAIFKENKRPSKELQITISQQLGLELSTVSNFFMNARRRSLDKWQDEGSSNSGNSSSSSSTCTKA
How it was run: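 Using cis-element reporters in HepG2 liver cells, the assay tracks endogenous factor-driven transcription 24 h post-dosing. Signal comes from 6-FAM-labelled, HpaI-digested RT-PCR fragments, with gain or loss scored against DMSO.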

[6] = molecular target: Heat shock factor protein 1 (Homo sapiens) (UniProt Q00613); assay: ATG_HSE_CIS: Attagene CIS-FACTORIAL HepG2 Assay for human Heat Shock Transcription Factor 1 (HSE) (AID 2282953); conditions: HepG2 HSE cis-reporter, Attagene RNA transcription; actives raise or lower the signal
Sequence of Heat shock factor protein 1 (Homo sapiens) (Q00613 whole entry, looked up): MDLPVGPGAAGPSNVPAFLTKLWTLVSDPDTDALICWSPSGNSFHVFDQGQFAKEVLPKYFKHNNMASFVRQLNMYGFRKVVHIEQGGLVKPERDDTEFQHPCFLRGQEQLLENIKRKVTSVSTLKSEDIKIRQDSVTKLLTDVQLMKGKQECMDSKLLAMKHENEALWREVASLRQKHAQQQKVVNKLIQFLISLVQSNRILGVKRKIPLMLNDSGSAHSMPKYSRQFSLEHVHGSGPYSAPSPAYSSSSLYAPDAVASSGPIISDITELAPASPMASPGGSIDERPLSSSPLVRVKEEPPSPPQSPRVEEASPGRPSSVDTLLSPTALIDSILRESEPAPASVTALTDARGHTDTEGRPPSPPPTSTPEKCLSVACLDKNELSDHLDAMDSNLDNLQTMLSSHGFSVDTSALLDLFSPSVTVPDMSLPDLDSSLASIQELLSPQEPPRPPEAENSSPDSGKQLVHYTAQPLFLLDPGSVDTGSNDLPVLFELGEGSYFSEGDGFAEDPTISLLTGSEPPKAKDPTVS
How it was run: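 HepG2 cells transiently transfected with multiple reporter transcription units under cis-regulatory promoter control, measuring endogenous transcription factor activity. After 24 h chemical exposure, reporter mRNA quantified by RT-PCR, fluorescent labelling, HpaI digestion and capillary electrophoresis; bidirectional fit versus DMSO.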

[7] = ATG_MRE_CIS: Attagene CIS-FACTORIAL HepG2 Assay for human Metal Responsive Element (MRE) (AID 2282954); conditions: HepG2 MRE cis-reporter transcription, Attagene multiplex; actives raise or lower the signal
How it was run: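 Multiplexed cis-reporter assay in human HepG2 liver cells, 24 h incubation with test chemical. Reporter transcripts measured by RT-PCR and capillary electrophoresis; values from bidirectional curve fitting versus DMSO.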

[8] = molecular target: Paired box protein Pax-6 (Homo sapiens) (UniProt P26367); assay: ATG_Pax6_CIS: Attagene CIS-FACTORIAL HepG2 Assay for human Paired Box 6 (PAX6) (AID 2282956); conditions: HepG2 CIS-FACTORIAL PAX6 reporter transcription, RNA readout; actives raise or lower the signal
Sequence of Paired box protein Pax-6 (Homo sapiens) (P26367 whole entry, looked up): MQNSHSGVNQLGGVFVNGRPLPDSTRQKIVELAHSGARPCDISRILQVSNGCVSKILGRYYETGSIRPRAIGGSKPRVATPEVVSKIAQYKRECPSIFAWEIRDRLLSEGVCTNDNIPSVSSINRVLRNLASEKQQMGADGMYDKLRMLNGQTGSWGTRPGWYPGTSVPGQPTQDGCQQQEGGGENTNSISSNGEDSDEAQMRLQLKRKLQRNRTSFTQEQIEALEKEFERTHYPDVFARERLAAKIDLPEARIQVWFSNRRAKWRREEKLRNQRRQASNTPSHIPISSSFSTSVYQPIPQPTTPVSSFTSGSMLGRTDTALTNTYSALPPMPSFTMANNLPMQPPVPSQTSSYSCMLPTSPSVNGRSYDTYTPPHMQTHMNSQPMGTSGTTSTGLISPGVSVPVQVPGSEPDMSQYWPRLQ
How it was run: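 DMSO-referenced bidirectional fits of reporter mRNA fluorescence; HepG2 with transient cis-promoter MRTUs, 24 h post-dose, RT-PCR plus capillary electrophoresis detection.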

[9] = ATG_PXRE_CIS: Attagene CIS-FACTORIAL HepG2 Assay for human Pregnane X Receptor Element (PXRE) (AID 2282957); conditions: HepG2 Attagene CIS-FACTORIAL PXRE reporter, mRNA; actives raise or lower the signal
How it was run: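 Using HepG2 transfected with multiple reporter transcription units, endogenous factor-driven transcription was scored as reporter mRNA after 24 h exposure.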

[10] = ATG_PPRE_CIS: Attagene CIS-FACTORIAL HepG2 Assay for human Peroxisome Proliferator-activated Response Element (PPRE) (AID 2282958); conditions: HepG2 PPRE cis-element reporter, Attagene transcription factor profiling; actives raise or lower the signal
How it was run: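 HepG2 cells are transiently transfected with multiplexed cis-promoter reporter units to report endogenous PPAR activity. After 24 h dosing, reporter mRNA is read by RT-PCR and capillary electrophoresis. Fitting is bidirectional against DMSO.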

[11] = ATG_RORE_CIS: Attagene CIS-FACTORIAL HepG2 Assay for human RAR-related Orphan Receptor Element (RORE) (AID 2282959); conditions: HepG2 Attagene cis-factorial RORE reporter, mRNA; actives raise or lower the signal
How it was run: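 HepG2 cells carrying transiently transfected cis-regulated reporter units; RORE-driven reporter mRNA quantified 24 h post-dosing by RT-PCR, 6-FAM primer extension, HpaI digestion and capillary electrophoresis. Bidirectional fit versus DMSO.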

[12] = ATG_Sox_CIS: Attagene CIS-FACTORIAL HepG2 Assay for human SRY-box transcription factor (SOX) (AID 2282960); conditions: HepG2 Attagene cis-factorial SOX reporter, mRNA; actives raise or lower the signal
How it was run: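 HepG2 cells transiently transfected with multiple cis-regulated reporter units, then dosed for 24 h. Reporter mRNA quantified by RT-PCR, fluorescent labelling, HpaI digestion and capillary electrophoresis; bidirectional fit versus DMSO.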

[13] = molecular target: Transcription factor Sp1 (Homo sapiens) (UniProt P08047); assay: ATG_Sp1_CIS: Attagene CIS-FACTORIAL HepG2 Assay for human Specificity Protein 1 (Sp1) (AID 2282961); conditions: HepG2 Sp1 cis-reporter transcription, actives raise or lower the signal
Sequence of Transcription factor Sp1 (Homo sapiens) (P08047 whole entry, looked up): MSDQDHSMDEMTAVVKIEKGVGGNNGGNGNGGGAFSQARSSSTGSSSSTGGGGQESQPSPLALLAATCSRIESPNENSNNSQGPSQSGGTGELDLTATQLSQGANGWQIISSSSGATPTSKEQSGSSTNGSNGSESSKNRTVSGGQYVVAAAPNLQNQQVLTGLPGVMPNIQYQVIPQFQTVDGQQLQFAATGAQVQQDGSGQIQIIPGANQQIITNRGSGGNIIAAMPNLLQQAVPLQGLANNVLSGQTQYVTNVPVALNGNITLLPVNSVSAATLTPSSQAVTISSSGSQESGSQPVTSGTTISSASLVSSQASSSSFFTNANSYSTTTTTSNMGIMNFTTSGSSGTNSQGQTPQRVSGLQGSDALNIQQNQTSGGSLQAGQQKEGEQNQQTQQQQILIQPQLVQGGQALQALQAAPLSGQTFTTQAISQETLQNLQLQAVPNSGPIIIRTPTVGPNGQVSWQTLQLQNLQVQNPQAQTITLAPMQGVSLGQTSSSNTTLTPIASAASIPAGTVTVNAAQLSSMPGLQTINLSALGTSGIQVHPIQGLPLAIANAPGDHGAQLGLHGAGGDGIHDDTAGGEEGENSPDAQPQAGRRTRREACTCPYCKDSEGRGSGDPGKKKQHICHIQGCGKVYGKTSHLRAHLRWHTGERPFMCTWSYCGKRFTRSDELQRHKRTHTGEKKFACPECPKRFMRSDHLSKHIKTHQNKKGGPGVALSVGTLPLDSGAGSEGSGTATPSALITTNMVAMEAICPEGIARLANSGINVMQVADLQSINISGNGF
How it was run: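 HepG2 cells transiently transfected with multiplexed cis-regulated reporter constructs, chemical exposure 24 h. Reporter mRNA quantified by RT-PCR with capillary electrophoresis; bidirectional fit relative to DMSO.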

[14] = ATG_SREBP_CIS: Attagene CIS-FACTORIAL HepG2 Assay for human Sterol Regulatory Element Binding (SREBP) (AID 2282962); conditions: HepG2 Attagene cis-factorial SREBP reporter, mRNA; actives raise or lower the signal
How it was run: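 In this cis-format assay, HepG2 liver cells express reporters controlled by promoter elements responsive to native transcription factors. Exposure lasts 24 h; reporter mRNA fluorescence from capillary electrophoresis gives the signal, fitted bidirectionally against DMSO.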

[15] = molecular target: Signal transducer and activator of transcription 3 (Homo sapiens) (UniProt P40763); assay: ATG_STAT3_CIS: Attagene CIS-FACTORIAL HepG2 Assay for human Signal Transducer and Activator of Transcription 3 (STAT3) (AID 2282963); conditions: HepG2, Attagene cis-factorial STAT3 reporter transcription; actives raise or lower the signal
Sequence of Signal transducer and activator of transcription 3 (Homo sapiens) (P40763 whole entry, looked up): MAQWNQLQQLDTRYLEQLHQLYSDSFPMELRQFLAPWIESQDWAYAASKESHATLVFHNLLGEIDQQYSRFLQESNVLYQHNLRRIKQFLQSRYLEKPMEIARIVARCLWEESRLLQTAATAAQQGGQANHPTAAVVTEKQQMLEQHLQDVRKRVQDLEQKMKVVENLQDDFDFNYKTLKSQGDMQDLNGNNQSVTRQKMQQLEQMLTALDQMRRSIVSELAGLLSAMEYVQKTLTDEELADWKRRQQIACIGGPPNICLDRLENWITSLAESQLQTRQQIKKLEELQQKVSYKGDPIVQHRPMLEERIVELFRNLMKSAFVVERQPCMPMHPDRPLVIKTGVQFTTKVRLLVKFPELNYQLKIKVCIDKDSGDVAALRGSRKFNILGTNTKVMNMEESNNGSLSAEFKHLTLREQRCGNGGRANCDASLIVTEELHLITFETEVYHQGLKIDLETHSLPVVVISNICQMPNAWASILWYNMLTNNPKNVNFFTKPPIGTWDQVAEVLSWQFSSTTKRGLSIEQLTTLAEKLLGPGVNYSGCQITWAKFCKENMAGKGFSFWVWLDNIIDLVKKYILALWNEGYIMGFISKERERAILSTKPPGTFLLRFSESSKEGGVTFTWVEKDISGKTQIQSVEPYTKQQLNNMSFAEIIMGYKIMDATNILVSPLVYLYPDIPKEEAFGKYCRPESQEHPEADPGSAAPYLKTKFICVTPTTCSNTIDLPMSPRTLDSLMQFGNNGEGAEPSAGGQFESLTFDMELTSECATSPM
How it was run: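 Cis-factorial format: endogenous transcription factors in HepG2 drive transfected reporter units. After 24 h treatment, reporter RNA was reverse-transcribed, amplified, FAM-labelled and HpaI-digested before CE analysis; activity scored in both directions against DMSO.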

[16] = ATG_TA_CIS: Attagene CIS-FACTORIAL HepG2 Assay for human TA Basal Promoter (AID 2282964); conditions: HepG2 Attagene CIS-factorial TA basal promoter reporter; actives raise or lower the signal
How it was run: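 HepG2 cells transiently transfected with multiplexed cis-promoter reporter units, dosed 24 h. Reporter mRNA measured by RT-PCR, 6-FAM labelling, HpaI digestion and capillary electrophoresis; bidirectional fit versus DMSO baseline, serving as background control.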

[17] = ATG_TAL_CIS: Attagene CIS-FACTORIAL HepG2 Assay for human TAL Basal Promoter (AID 2282966); conditions: HepG2 Attagene cis-factorial TAL promoter reporter; actives raise or lower the signal;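 note: background control endpoint measuring basal TAL promoter reporter mRNA not a specific factor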
How it was run: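 After 24 hours of chemical exposure, transfected HepG2 cells yielded RNA that was converted to 6-FAM-labelled, HpaI-digested reporter fragments for capillary electrophoresis. Values derive from bidirectional fitting against DMSO controls.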

[18] = ATG_TGFb_CIS: Attagene CIS-FACTORIAL HepG2 Assay for human Transforming Growth Factor (TGF) (AID 2282967); conditions: HepG2 Attagene CIS TGFb reporter, mRNA transcription; actives raise or lower the signal
How it was run: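 HepG2 cells transiently transfected with cis-promoter-driven multiplexed reporter units; 24 h compound exposure. Reporter mRNA measured by RT-PCR, 6-FAM labeling, HpaI digestion and capillary electrophoresis; bidirectional fit versus DMSO baseline.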

[19] = ATG_TCF_b_cat_CIS: Attagene CIS-FACTORIAL HepG2 Assay for human T-Cell-Factor with beta-catenin (TCF/b-cat) (AID 2282965); conditions: HepG2 TCF/beta-catenin cis-reporter transcription, actives raise or lower the signal
How it was run: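 Endogenous TCF/LEF activity read as reporter transcript level via RT-PCR and capillary electrophoresis fluorescence in transfected HepG2, 24 h exposure; gain or loss of signal fitted against DMSO controls.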

SMILES: CCCCCCCCCCCCBr
- outcome [1]: inactive
- outcome [2]: inactive
- outcome [3]: inactive
- outcome [4]: inactive
- outcome [5]: inactive
- outcome [6]: inactive
- outcome [7]: inactive
- outcome [8]: inactive
- outcome [9]: inactive
- outcome [10]: inactive
- outcome [11]: inactive
- outcome [12]: inactive
- outcome [13]: inactive
- outcome [14]: inactive
- outcome [15]: inactive
- outcome [16]: inactive
- outcome [17]: inactive
- outcome [18]: inactive

SMILES: Nc1nc(N)nc(Cl)n1
- outcome [1]: inactive
- outcome [2]: inactive
- outcome [3]: inactive
- outcome [4]: inactive
- outcome [5]: inactive
- outcome [6]: inactive
- outcome [7]: inactive
- outcome [8]: inactive
- outcome [9]: inactive
- outcome [11]: inactive
- outcome [12]: inactive
- outcome [13]: inactive
- outcome [14]: inactive
- outcome [15]: inactive
- outcome [16]: inactive
- outcome [19]: inactive
- outcome [17]: inactive
- outcome [18]: inactive

SMILES: CC(C)(c1ccccc1)c1cc(-n2nc3ccccc3n2)c(O)c(C(C)(C)c2ccccc2)c1
- outcome [1]: inactive
- outcome [2]: inactive
- outcome [3]: inactive
- outcome [4]: inactive
- outcome [5]: inactive
- outcome [6]: inactive
- outcome [7]: inactive
- outcome [8]: inactive
- AC50 [9]: 15.3 µM (active)
- outcome [10]: inactive
- outcome [11]: inactive
- outcome [12]: inactive
- outcome [13]: inactive
- outcome [14]: inactive
- outcome [15]: inactive
- outcome [16]: inactive
- outcome [19]: inactive
- outcome [17]: inactive
- outcome [18]: inactive

SMILES: CN(C1CCCCC1)C1CCCCC1
- outcome [1]: inactive
- outcome [2]: inactive
- outcome [3]: inactive
- outcome [4]: inactive
- outcome [5]: inactive
- outcome [6]: inactive
- outcome [7]: inactive
- outcome [8]: inactive
- AC50 [9]: 31.7 µM (active)
- outcome [10]: inactive
- outcome [11]: inactive
- outcome [12]: inactive
- outcome [13]: inactive
- outcome [14]: inactive
- outcome [15]: inactive
- outcome [17]: inactive
- outcome [18]: inactive

SMILES: CCC(C)(C#N)N=NC(C)(C#N)CC (centres undefined)
- outcome [1]: inactive
- outcome [2]: inactive
- outcome [3]: inactive
- outcome [4]: inactive
- outcome [5]: inactive
- outcome [6]: inactive
- outcome [7]: inactive
- outcome [8]: inactive
- AC50 [9]: 22 µM (active)
- outcome [10]: inactive
- outcome [11]: inactive
- outcome [12]: inactive
- outcome [14]: inactive
- outcome [15]: inactive
- outcome [16]: inactive
- outcome [19]: inactive

SMILES: OC[C@@H](O)[C@H]1O[C@@H]2O[C@H](C(Cl)(Cl)Cl)O[C@@H]2[C@H]1O
- outcome [1]: inactive
- outcome [2]: inactive
- outcome [3]: inactive
- outcome [4]: inactive
- outcome [5]: inactive
- outcome [6]: inactive
- outcome [7]: inactive
- outcome [8]: inactive
- outcome [9]: inactive
- outcome [11]: inactive
- outcome [12]: inactive
- outcome [13]: inactive
- outcome [14]: inactive
- outcome [15]: inactive
- outcome [16]: inactive
- outcome [19]: inactive
- outcome [17]: inactive
- outcome [18]: inactive

SMILES: O=[N+]([O-])c1cccc2ccccc12
- outcome [1]: inactive
- outcome [2]: inactive
- outcome [3]: inactive
- outcome [4]: inactive
- outcome [5]: inactive
- outcome [6]: inactive
- outcome [7]: inactive
- outcome [8]: inactive
- AC50 [9]: 27.6 µM (active)
- outcome [10]: inactive
- outcome [11]: inactive
- outcome [12]: inactive
- outcome [13]: inactive
- outcome [14]: inactive
- outcome [15]: inactive
- outcome [16]: inactive
- outcome [17]: inactive
- outcome [18]: inactive
